# HT1080 IDH1KD tx = toxicity to HT-1080 IDH1 knockdown cells (counter line); HT-1080 IDH1 knockdown viability, ATP luminescence, 48 h; Potency, µM (titrated, usually from 46.1 µM), actives largely listed as cytotoxic; 360,000 tested, 2% active
#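 HT-1080-IDH1KD cells (IDH1 knocked down), 750/well in RPMI with 5% FBS, treated with compound 48 h at 37 degrees C. Viability by CellTiter-Glo luminescence, normalised to DMSO and no-cell wells; concentration-response curves classed.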
# IL-1B inflam inh = inflammasome signaling inhibition, IL-1 beta readout; THP-1 LPS/ATP IL-1B secretion, AlphaLISA, 16 h; active compounds read low; 360,000 tested, 4.7% active; activity change, % at 57.5 µM; in the data active = activity change below about -50%; inconclusive = mostly about -30% to -49%
#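 Secreted IL-1B measured by AlphaLISA bead assay after 16 h compound exposure of THP-1 cells; compounds (final up to 57.5 uM) added 1 h before LPS (250 ng/mL) and ATP (1.25 mM) stimulation; lower signal means less secretion.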
# DT40 TDP1 no CPT = qHTS for Inhibitors of human tyrosyl-DNA phosphodiesterase 1 (TDP1): qHTS in cells in absence of CPT; DT40 Tdp1-/- hTDP1 cells, no CPT, ATP luminescence, 48 h; Potency, µM (top dose mostly 46.2 µM), usual class: inhibitors; 420,000 tested, 15% active; also: nearly all actives have a fitted effect of over 55% in size
#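 Chicken DT40 Tdp1-/- cells complemented with human TDP1, screened without camptothecin (DMSO vehicle only), 400 cells/well. Compounds pin-transferred, cells incubated at 37 °C for at least 48 hr. Growth read as ATP-dependent luminescence (CellTiter-Glo, 30 min at RT).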
# HT1080NT lethal = kills 2HG-producing HT-1080-NT fibrosarcoma cells | 360,000 tested, 1.6% active | Potency, µM (series often up to 46.1 µM), usual class: cytotoxic | HT-1080-NT fibrosarcoma viability, CellTiter-Glo ATP luminescence, 48 h | AID 686970;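 also: NT is the 2HG producing partner of a matched IDH1 knockdown line; nearly all actives have a fitted effect of over 55% in size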
#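 Toxicity toward the 2HG-producing NT line was scored as %Activity, normalised to DMSO and no-cell wells, from CellTiter-Glo luminescence after 48 hours' treatment.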
# uPA generation = blocks generation of uPA at the cell surface; cell surface uPA generation assay, qHTS; Potency, µM (top dose mostly 38.3 µM), usual class: inhibitors; 330,000 tested, 0.31% active; AID 540303; active = well fitted inhibition curve with a large enough effect; inconclusive = small, poorly fitted or top-dose-only effect; inactive = no such curve, though single readings can be large or run the other way; tested in mouse RAW 264.7 cells; also: nearly all actives have a fitted effect of over 55% in size
# DT40 TDP1 CPT = DT40-hTDP1 cell growth loss with CPT | chicken DT40 Tdp1-/-;hTDP1 cells + 20 nM CPT, ATP luminescence, 48 h | Potency, µM (doses to about 46.2 µM), actives largely listed as inhibitors | 420,000 tested, 12% active | AID 686979; also: nearly all actives have a fitted effect of over 55% in size
#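 Chicken DT40 Tdp1-/- cells stably complemented with human TDP1 were seeded at 400 cells/well in medium containing 20 nM camptothecin, exposed to pin-transferred compounds, and grown at 37 °C for at least 48 hr. Viability was read as ATP luminescence.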
# Hits are given with their value; i = inactive; ? = inconclusive; nt = no result given; ! = a repeat was not active; [ ] = remark or other dose. This is a sample that favours compounds with a hit; in the whole collection about 19% have one here. Unless noted, calls follow the shape of the dose curve; as a rule, active = well fitted curve in the direction sought with a large enough effect; inconclusive = small, poorly fitted or top-dose-only effect, or another doubt; inactive = no such curve, though single readings can be large; an effect the other way counts as inactive or inconclusive.
SMILES,HT1080 IDH1KD tx,IL-1B inflam inh,DT40 TDP1 no CPT,HT1080NT lethal,uPA generation,DT40 TDP1 CPT
COc1cc(/C=N/NC(=O)c2cccc3ccccc23)cc(OC)c1OC,i,i,?,i,i,i
COc1cccc(C(=O)NCC(c2ccc(N(C)C)cc2)N2CCc3ccccc32)c1OC (stereo not drawn),nt,nt,14.6µM,nt,nt,14.6µM
OCCOCCN1CCN(C2=Nc3ccccc3Sc3ccccc32)CC1,i,i,19µM!,i,i,24µM!
O=C(NC[C@H](O)c1ccccc1)c1ccccc1,nt,nt,i[9.04 µM],nt,nt,i[9.04 µM]
COc1ccc(CC(=O)N2CCc3cc(OC)c(OC)cc3C2COc2cc(C)cc(C)c2)cc1OC (stereo not drawn),nt,nt,18.4µM,nt,nt,18.4µM
Cc1cc(C)c2c(CC(=O)Nc3ccc(S(=O)(=O)N4CCCCC4)cc3)coc2c1,nt,nt,10µM,nt,nt,21µM
COCC(=O)N(C)C[C@@H]1Oc2cc(-c3ccc(F)cc3)ccc2S(=O)(=O)N([C@H](C)CO)C[C@H]1C,i,?,?,i,nt,?
CS(=O)(=O)c1ccc(N)c(SSc2cc(S(C)(=O)=O)ccc2N)c1,i,-95.2,?,i,i,?
Cc1cc(C)n(-c2ccc(C(=O)OCC(=O)Nc3ccc(Cl)cc3[N+](=O)[O-])cc2)n1,i,i,i,i,i,i
CN(C(=O)CN1C(=O)NC(c2ccccc2)(c2ccccc2)C1=O)C1CCS(=O)(=O)C1 (stereo not drawn),i,i,i,i,?,i
CCCCOc1ccc(C(=O)N2CCN(c3ccc(N4CCOCC4)nn3)CC2)cc1,i,i,?,i,i,23µM
CCCCN(C)c1c(C)nc2ccc(C(=O)NCCc3c[nH]c4ccccc34)cn12,?,i,?,?,nt,?
CCc1ccc(OCC(=O)N2CCN(c3ccccn3)CC2)c(Br)c1,i,i,?,i,i,13µM
CCc1cccc(NC(=O)Cn2cc(C=O)c3ccccc32)c1,16µM,i,10µM,?,i,9.2µM
CCOC(=O)C1CCCN(C(=O)COc2ccc(S(=O)(=O)N(CC)c3ccccc3)cc2)C1 (stereo not drawn),i,i,?,i,i,i
CCC(Sc1nc2ncccc2[nH]1)C(=O)N1CCOCC1 (stereo not drawn),i,i,i,i,i,i
CN1CCc2c(sc(NC(=O)CSc3ccc(F)cc3)c2-c2nc3ccccc3s2)C1,nt,nt,16µM,nt,nt,?
Cc1ccc(C)c(-n2c(N)c(C#N)c3nc4ccccc4nc32)c1,nt,nt,i,nt,nt,i
O=C(COC(=O)c1c(F)cccc1F)Nc1cccc(S(=O)(=O)N2CCCCC2)c1,i,i,?,i,nt,i
O=C(Nc1cccc2cccnc12)c1csc([C@@H]2O[C@H](CO)[C@H](O)[C@H](O)[C@H]2O)n1,i,i,i,i,nt,i
Cc1ccc(-c2nc3ccccc3o2)cc1NC(=O)C(C)Oc1ccccc1 (stereo not drawn),nt,nt,i,nt,nt,i
COCCNC(=O)/C(C#N)=C/c1c(F)cccc1Cl,i,-54,10µM,i,i,?
Cc1noc(C)c1-c1nccc(N2CCNCC2)n1,nt,nt,i,nt,nt,i
CCN(CC)c1nc(-c2ccc(C(=O)NN)cc2)nc(-c2ccc(C(=O)NN)cc2)n1,i,i,i,i,i,i
Cc1cccc2cc(CN(Cc3cccs3)Cc3nnnn3Cc3ccccc3)c(=O)[nH]c12,i,-50,23µM,?,i,?
SMILES,HT1080 IDH1KD tx,IL-1B inflam inh,DT40 TDP1 no CPT,HT1080NT lethal,uPA generation,DT40 TDP1 CPT
CCOC(=O)N1CCN(C(=O)c2ccc3c(c2)sc2nc(-c4ccccc4)cn23)CC1,i,i,?,i,i,?
O=C(Nc1cccnc1)c1ccc([N+](=O)[O-])s1,?,i,0.651µM,?,4.47µM,0.731µM
Cc1ccc2nccc(/C=C/c3ccc(N(C)C)cc3)c2c1,nt,nt,14.1µM,nt,nt,11.2µM
Cc1ccc(NC(=O)C(=O)NCC(c2ccc3c(c2)OCO3)N2CCN(C)CC2)cc1C (stereo not drawn),nt,nt,?,nt,nt,16.4µM
COc1ccc(/C=C/C(=O)Oc2cc(O)cc(O)c2)cc1,i,i,i,i,i,i
O=C(CNCCC1=CCCCC1)Nc1ccc(N2CCCCCC2)cc1,?,-86.6,20.6µM,?,i,20.6µM
Nc1nc(N)c2cc(S(=O)(=O)c3ccc4ccccc4c3)ccc2n1,3.3µM,i,1.8µM,8.2µM,nt,?

# High-throughput results (PubChem)
